{"source": "PubChem BioAssay AID485273", "about": "(Sanford-Burnham Center for Chemical Genomics, 2010)", "note": "The campaign covered roughly 330,000 compounds. About 1,500 (0.45%) were called active. The sample holds actives, similar compounds and a random draw of the others, so the mix is not that of the screen. A number with no mark means an inactive call. Cut-off read from the data, not from the text of the source: active = inhibition above about 45% (passing the limit was not always enough); inconclusive = no clear call, values can overlap the other calls.", "data": [{"target": "Ubiquitin-conjugating enzyme E2 N (Homo sapiens) (UniProt P61088)", "sequence (P61088 whole entry, looked up)": "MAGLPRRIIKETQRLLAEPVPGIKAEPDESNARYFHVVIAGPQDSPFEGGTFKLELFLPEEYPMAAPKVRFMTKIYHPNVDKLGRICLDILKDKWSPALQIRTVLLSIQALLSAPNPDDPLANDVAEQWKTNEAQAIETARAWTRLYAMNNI", "experiment": "UBC13 polyubiquitin chain formation inhibitors, primary screen, biochemical, TR-FRET, uHTS (AID 485273)", "details": "at 20 µM, stronger effect = higher value", "values": [{"smiles": "Cc1nonc1C1CCCN1Cc1nc(-c2ccc(F)cc2F)oc1C", "note": "(configuration not stated)", "inhibition": "0.7%"}, {"smiles": "CCOc1cc(S(=O)(=O)NC2CC(C)(C)NC(C)(C)C2)ccc1F", "inhibition": "7.3%"}, {"smiles": "O=C(c1ccccc1)N1CCN(C(=O)c2cc3nc(-c4ccccc4)cc(C(F)(F)F)n3n2)CC1", "inhibition": "2.2%"}, {"smiles": "O=C(COC(=O)c1ccccn1)NNC(=O)c1ccc(Br)cc1", "inhibition": "3.1%"}, {"smiles": "COc1ccc(C2=NN(c3nc4ccccc4s3)C(=O)C2)cc1", "inhibition": "-13.1%"}, {"smiles": "O=C(OCC1O[C@@H](OC(=O)c2cc(O)c(O)c(O)c2)[C@@H](OC(=O)c2cc(O)c(O)c(O)c2)[C@@H](OC(=O)c2cc(O)c(O)c(O)c2)[C@@H]1OC(=O)c1cc(O)c(O)c(O)c1)c1cc(O)c(O)c(O)c1", "note": "(some centres not stated)", "inhibition": "138% (active)"}, {"smiles": "CCN(CC)S(=O)(=O)c1ccc(NC(=O)c2cccnc2Cl)c(NC(=O)c2cccnc2Cl)c1", "inhibition": "-5.6%"}, {"smiles": "CCN(CC)CCNC(=O)CCCCCn1c(=O)[nH]c2cc(C(=O)OC)ccc2c1=O", "inhibition": "9.7%"}, {"smiles": "COc1ccc(C(=O)C2CCCN(S(=O)(=O)c3cccc(C)c3)C2)c(C)c1", "note": "(configuration not stated)", "inhibition": "-4.5%"}, {"smiles": "O=C(NCCc1ccc(F)cc1)c1ccc2nccnc2c1", "inhibition": "-9.4%"}, {"smiles": "O=C(CCc1c[nH]c2ccccc12)NCCOc1ccccc1", "inhibition": "-4.4%"}, {"smiles": "C=CCNC(=O)/C(=C\\c1cccc([N+](=O)[O-])c1)NC(=O)c1ccccc1", "inhibition": "5.9%"}, {"smiles": "Cc1ccc(C(=O)N/C(=C/c2ccc(-c3cccc([N+](=O)[O-])c3)o2)C(=O)NCCCN(C)C)cc1", "inhibition": "57% (active)"}, {"smiles": "Cc1ccc(S(=O)(=O)N(C)c2ccc(OCC(=O)OCC(=O)N(CC#N)c3ccccc3)cc2)cc1", "inhibition": "-0.2%"}, {"smiles": "CCn1ccnc1CN1CCCC(C(=O)c2ccc3c4c(cccc24)CC3)C1", "note": "(configuration not stated)", "inhibition": "19.1%"}, {"smiles": "COc1ccc(C(CNC(=O)c2cccc(NS(=O)(=O)c3ccc(C)c(F)c3)c2)N2CCCC2)cc1", "note": "(configuration not stated)", "inhibition": "55.5% (active)"}, {"smiles": "CC(C)C[C@H](CO)Nc1nc(N(C)c2cccc(Cl)c2)c2ncn(C(C)C)c2n1", "inhibition": "24.1%"}, {"smiles": "CC1(C)CC(=O)c2sc(N)nc2C1", "inhibition": "-5.4%"}, {"smiles": "CCCCCCCC1(C)NC(=O)N(CC(=O)Nc2cc(C)on2)C1=O", "note": "(configuration not stated)", "inhibition": "3.7%"}, {"smiles": "O=C(Nc1nnc(-c2ccccc2)o1)c1cc(-c2cccs2)nc2ccccc12", "inhibition": "-31.4%"}, {"smiles": "CC(Oc1ccccc1)C(=O)Nc1oc(-c2ccco2)c(-c2ccco2)c1C#N", "note": "(configuration not stated)", "inhibition": "-15.8%"}, {"smiles": "CC(C)NC(=O)C(=O)NCCCOC(C)C", "inhibition": "-2.8%"}, {"smiles": "O=C(c1ccc[nH]c1=S)N1CCN(S(=O)(=O)c2ccc(Br)cc2Cl)CC1", "inhibition": "1.2%"}, {"smiles": "O=C(CSc1nnc(C2CC2)n1Cc1ccccc1)Nc1cccnc1Cl", "inhibition": "-7.4%"}, {"smiles": "Cc1ccc2c(c1)N(CC(=O)N1CCC(O)CC1)C(=O)CO2", "inhibition": "-0.3%"}, {"smiles": "NC(N)=Nc1nc(-c2ccccc2)c2cc(Cl)ccc2n1", "inhibition": "51.4% (active)"}, {"smiles": "CN(C)CCCN(C(=O)c1ccc(S(=O)(=O)N2CCCc3ccccc32)cc1)c1nc2ccc(F)cc2s1", "inhibition": "37.2%"}, {"smiles": "CC(=O)NC(=S)NNC(=O)c1ccc(Br)cc1", "inhibition": "79.4% (active)"}, {"smiles": "Cn1c(SCC(=O)C(C)(C)C)nnc1-c1ccccn1", "inhibition": "2.2%"}, {"smiles": "CC(C)(c1ccccc1)c1ccc(OCCN)cc1", "inhibition": "16.7%"}, {"smiles": "CCOC(=O)C1=C(c2ccccc2)O/C(=C(/C(=O)OC)C(F)(F)F)S1", "inhibition": "46.8% (active)"}, {"smiles": "O=C(COc1ccc2ccc(=O)oc2c1)NCC(O)c1ccccc1", "note": "(configuration not stated)", "inhibition": "4.2%"}, {"smiles": "COc1ccccc1C(=O)Nc1ccc(Nc2ccccc2)cc1", "inhibition": "7.8%"}, {"smiles": "COc1ccc2sc(-c3ccc(S(C)(=O)=O)cc3)c(-c3ccc(C(N)=O)cc3)c2c1", "inhibition": "38.5%"}, {"smiles": "O=C(CN1C(=O)CCC1=O)Nc1ccc(S(=O)(=O)N2CCOCC2)cc1", "inhibition": "0.4%"}, {"smiles": "Cc1cccc(-c2nc3ccc(C(=O)NCCN4CCN(C)CC4)cc3nc2-c2cccc(C)c2)c1", "inhibition": "57.2% (active)"}, {"smiles": "COc1cccc(Cn2cnc3c([N+](=O)[O-])c(C)c(C)cc32)c1", "inhibition": "60.4% (active)"}, {"smiles": "CC(=O)N1C(=O)/C(=C2\\SC(=S)N(NC(=O)c3ccc(O)cc3)C2=O)c2ccccc21", "inhibition": "-62.3%"}, {"smiles": "CC1CN(C(=O)CCC(=O)NCc2cccnc2)c2ccccc2O1", "note": "(configuration not stated)", "inhibition": "2.3%"}, {"smiles": "COc1ccc(CNS(=O)(=O)c2ccc(NC(=O)N3CCCCC3)cc2)cc1", "inhibition": "-9.2%"}, {"smiles": "COc1ccc(-c2sc3ccc(OC)cc3c2C#Cc2ccccn2)cc1", "inhibition": "29.9%"}, {"smiles": "CC(C)c1ccccc1OCC(O)CN(CC(O)COc1cccc2ccccc12)C(C)C", "note": "(configuration not stated)", "inhibition": "10.8%"}, {"smiles": "O=C(c1ccccc1)N1CCC(CC2CC(c3ccc(Cl)cc3)=NO2)(C(=O)NCC2CCCCC2)CC1", "note": "(configuration not stated)", "inhibition": "4.7%"}, {"smiles": "CC1CN(C(=O)CCC(=O)NCCCN2CCC(Cc3ccccc3)CC2)c2cc(Cl)ccc2O1", "note": "(configuration not stated)", "inhibition": "64.4% (active)"}, {"smiles": "CC1(C)O[C@@H]2[C@H](O1)[C@@H](COS(=O)(=O)O)O[C@H]2n1cnc2c(=O)[nH]cnc21", "inhibition": "-0.9%"}, {"smiles": "CCN(CC(=O)Nc1ccc(OC)cc1)C(=O)c1ccc(Cl)c(S(=O)(=O)N2CCCC2)c1", "inhibition": "8.9%"}, {"smiles": "CCC(C(=O)NC1CCCCC1)N(C(=O)c1snc(C(N)=O)c1N)c1ccc(OC)cc1OC", "note": "(configuration not stated)", "inhibition": "14.4%"}, {"smiles": "O=c1c2c(nc3n1CCCCC3)sc1c(O)cccc12", "inhibition": "80% (active)"}, {"smiles": "O=C(CCCCCn1c(=O)[nH]c2ccccc2c1=O)NCCc1c[nH]c2ccccc12", "inhibition": "58.3% (active)"}, {"smiles": "N#CCc1ccc(NC(=O)c2ccccc2C(=O)Nc2ccc(CC#N)cc2)cc1", "inhibition": "2.2%"}, {"smiles": "COc1ccccc1C(=O)N(C1=NC(C)CS1)c1ccc(Cl)cc1", "note": "(configuration not stated)", "inhibition": "1.5%"}, {"smiles": "O=C1c2cccc3cccc(c23)C(=O)N1CCCCCc1n[nH]c(=S)o1", "inhibition": "-1.2%"}, {"smiles": "COC(=O)/C(=C1\\Oc2ccc(C(C)(C)C)cc2S1)C(F)(F)F", "inhibition": "-10.5%"}, {"smiles": "COc1cccc(N(C(=O)c2snc(C(N)=O)c2N)C(C(=O)NCC2CCCO2)c2c[nH]c3ccccc23)c1", "note": "(configuration not stated)", "inhibition": "59.9% (active)"}, {"smiles": "CC[n+]1cc(C)ccc1/C=C/c1ccc(N(C)C)cc1", "inhibition": "-286%"}, {"smiles": "CC1(C)Cc2ccccc2-c2nc(CN3CCOCC3)[nH]c(=O)c21", "inhibition": "-5.3%"}, {"smiles": "Cc1ccc(NC(=O)Cc2nnc(SCC(=O)Nc3nncs3)n2C)cc1", "inhibition": "-2.3%"}]}]}
